# Reference: PubChem BioAssay
# Values joined by “and” are separate entries in the source; they are usually repeats but may differ in a detail not shown here. Equal values may be shown once. Active and inactive are the calls of the source. Unless noted, the rule behind the calls is not given here.
# Key:
# [1] = liver-stage malaria parasite growth inhibition, primary screen, cell-based, HepG2, luciferase luminescence, HepG2 viability (AID 624349; in the data active = parasite load remaining mostly below about 12%, no sharp cut-off; inactive = mostly above about 10%;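 note: 100% = mean of DMSO negative control wells on the same plate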); conditions: P. berghei liver stage in HepG2, luciferase luminescence, concentration not given here; parasite load remaining: stronger effect = lower value; viability: measured here: HepG2 viability without parasites
# [2] = stimulators of nuclear beta-catenin in C2C12, primary screen, imaging, WNT3A-conditioned medium, mouse C2C12, NPC library (AID 1117326; in the data active = nuclear beta-catenin stimulation mostly above about 4.2%, no sharp cut-off; inactive = mostly below about 10%); conditions: stronger effect = higher value
# [3] = stimulators of insulin release from INS-1E, primary screen, cell-based, 5 mM glucose, NPC library (AID 1117329;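 active = compound raises insulin release from rat beta cells at 5 mM glucose, no numeric limit stated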); conditions: rat INS-1E insulin secretion, at 10 µM, stronger effect = higher value
# [4] = growth inhibition of GSK3B-pretreated HCT116 cells – cell-based, CellTiter-Glo, 0.2 to 20 µM (AID 1117336;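 active = compounds lowering colon cancer cell viability after pretreatment blocking the GSK3B kinase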); conditions: HCT116 viability after GSK3B inhibitor, at 20 µM, stronger effect = higher value
# [5] = inhibition of endothelial tube formation, primary screen, imaging, VEGF stimulated, CD31 staining, tube area, NPC library (AID 1117340;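 active = compound that reduces growth-factor-driven endothelial tube area in a mixed cell culture, no cutoff stated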); conditions: VEGF-stimulated ADSC/ECFC co-culture, at 10 µM, stronger effect = higher value
# [6] = glucagon-like peptide 1 release enhancers, primary assay, NCI-H716 cell line, NPC library (AID 1117341;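 active = compound raises GLP1 secretion from the human gut endocrine cells, with no numeric limit stated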); conditions: NCI-H716 cells, at 10 µM, stronger effect = higher value
# [7] = HCT116 colon cancer cell growth inhibition, primary screen, CellTiter-Glo luminescence, NPC library (AID 1117342;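 active = compounds that lower survival of HCT116 colon cancer cells in the luminescence readout, no numeric limit stated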); conditions: at 20 µM (top of the series)
# [8] = CellTiter-Glo luminescent readout of SW480 viability loss, NPC library primary (AID 1117343;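 active = compounds that lower viability of the colon cancer cells in the luminescence readout, with no numeric limit stated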); conditions: CellTiter-Glo luminescence; at 20 µM (top of the series)
# [9] = decreased DLD-1 cellular survival, CellTiter-Glo luminescent readout, NPC compound collection, primary HTS (AID 1117346;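 active = compounds that lower survival of DLD-1 colon cancer cells in the luminescence readout, no cutoff given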); conditions: DLD-1 viability, CellTiter-Glo luminescence; at 20 µM (top of the series)
# [10] = biological target: 6-phosphogluconate dehydrogenase, decarboxylating (Homo sapiens) (UniProt P52209); assay: 6PGD enzyme inhibitors, primary screen, biochemical, human, recombinant enzyme, NADPH absorbance (AID 1159550;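 active = at least 20% inhibition of 6-phosphogluconate dehydrogenase activity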); conditions: recombinant 6PGD, NADPH absorbance 341 nm; at 10 µM; stronger effect = higher value
# [11] = differential killing of epithelial or mesenchymal cells, primary screen, imaging, PC-3E GFP, TEM4-18 mCherry, co-culture (AID 1345086;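 active = compounds killing one labelled cell type while sparing the other, by normalised counts and ratio limits, not self-fluorescent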;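 for all read-outs here: cells exposed to compound for 72 h before imaging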;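 for red/green cell ratio (normalised): normalised mesenchymal count divided by normalised epithelial count so high means epithelial killing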); conditions: imaging cell counts, at 1 µM; for red/green cell ratio (normalised): actives lie on both sides
# [12] = system: Aerobactin synthetase IucA (Klebsiella pneumoniae hvKP1); assay: Biochemical IucA enzyme inhibition primary screen of the Spectrum library (AID 1346200); conditions: malachite green pyrophosphate, A620, at 8 µM, stronger effect = lower value;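 note: 100% = wells without compound and 0% = wells lacking enzyme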
# [13] = biological target: Mitogen-activated protein kinase 7 (Homo sapiens) (UniProt Q13164); assay: ERK5 transactivation activators in reporter cells, primary screen, cell-based, HTS (AID 1508626;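 active = luciferase signal above three times the same-plate solvent-only control wells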;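 note: luciferase driven by Gal4-ERK5 fusion binding five Gal4 sites before minimal TATA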); conditions: HeLa Gal4-ERK5 transactivation, 18 h, at 5 µM, stronger effect = higher value
# [14] = system: Aerobactin synthetase IucA (Klebsiella pneumoniae, hypervirulent); assay: IucA enzyme inhibition, biochemical, LOPAC library, absorbance readout (AID 1346212); conditions: IucA enzyme assay, absorbance (OD) readout; stronger effect = lower value;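 tested at 8 µM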;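 note: 100% = no compound wells and 0% = no enzyme wells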
# [15] = sensitizers of A549 cells to miR-34 induction, primary screen, imaging, A549 dox-inducible miR-34, nuclei and caspase counts (AID 1347080;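 active = compounds whose cell count with miR-34 switched on is under 0.7 times the count with it off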); conditions: A549 miR-34 inducible, Hoechst nuclei count, 48 h
# [16] = viability rescue of complex I mutant cybrids, primary screen, cell-based, galactose medium, ATP luminescence (AID 1645843;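 active = z-score of at least 1.8 in each of two replicates, scored against plate mean and spread of sample wells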;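 note: positive z means more ATP and so rescue of galactose-driven cybrid death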); conditions: complex I mutant cybrid cells, 72 h, stronger effect = higher value
# [17] = hESC survival regulators, cell-based (AID 493140); conditions: human embryonic stem cell survival screen; stronger effect = higher value;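 note: cells exposed to compounds for four days before counting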
# [18] = survival rescue of mitochondrial mutant cells in low glucose, primary screen, MELAS cybrids, Rieske KO mouse fibroblasts, CellTiter-Glo (AID 1508586;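 active = mean z-score across replicates of 1.96 or higher in either the MELAS or the Rieske mutant cell line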;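 note: z relative to plate mean and SD of compound and empty wells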)
# [19] = biological target: NAD(+) hydrolase SARM1 (Homo sapiens) (UniProt Q6SZW1); assay: SARM1 TIR NADase inhibitors, cell lysate, NAD-Glo luminescence (AID 1508614;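 active = compound whose remaining NAD level is above about 45 nM, limit read from the data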;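 note: higher remaining NAD means stronger inhibition of SARM1 NADase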); conditions: SAM-TIR HEK293T lysate NADase, at 1 µM, stronger effect = higher value
# [20] = measured here: epithelial PC-3E GFP cell survival
# [21] = measured here: mesenchymal TEM4-18 mCherry cell survival
# [22] = measured here: relative caspase fold change +Dox/-Dox
# [23] = measured here: total cells with miR-34 induction, stronger effect = lower value
# [24] = measured here: total cells without miR-34 induction
# [25] = MELAS cybrid survival, CellTiter-Glo 48 h, stronger effect = higher value
# [26] = Rieske KO mouse fibroblast survival, CellTiter-Glo 72 h
# Chain of Mitogen-activated protein kinase 7 (Homo sapiens) (Q13164 whole entry, looked up, the tested form may be a part): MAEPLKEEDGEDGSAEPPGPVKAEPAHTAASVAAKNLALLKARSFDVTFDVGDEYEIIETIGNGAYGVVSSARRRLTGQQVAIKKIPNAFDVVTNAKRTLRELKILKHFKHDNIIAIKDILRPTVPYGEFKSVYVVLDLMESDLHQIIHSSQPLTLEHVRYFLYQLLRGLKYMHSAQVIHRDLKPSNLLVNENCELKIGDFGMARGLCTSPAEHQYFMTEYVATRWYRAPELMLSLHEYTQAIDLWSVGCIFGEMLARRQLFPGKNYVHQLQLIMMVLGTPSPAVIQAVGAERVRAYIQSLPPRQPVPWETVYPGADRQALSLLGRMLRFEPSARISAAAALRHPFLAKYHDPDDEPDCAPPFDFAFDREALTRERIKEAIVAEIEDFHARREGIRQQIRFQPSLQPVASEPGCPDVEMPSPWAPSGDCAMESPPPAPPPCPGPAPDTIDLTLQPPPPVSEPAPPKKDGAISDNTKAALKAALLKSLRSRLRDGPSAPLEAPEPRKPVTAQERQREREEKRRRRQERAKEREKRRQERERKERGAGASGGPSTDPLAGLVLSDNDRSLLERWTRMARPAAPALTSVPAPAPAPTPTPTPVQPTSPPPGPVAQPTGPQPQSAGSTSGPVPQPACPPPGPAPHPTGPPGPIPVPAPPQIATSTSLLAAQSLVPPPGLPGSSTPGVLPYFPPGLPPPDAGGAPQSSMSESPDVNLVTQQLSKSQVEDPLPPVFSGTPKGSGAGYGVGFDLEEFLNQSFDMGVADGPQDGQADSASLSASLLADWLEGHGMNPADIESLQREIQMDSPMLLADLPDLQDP
# Chain of 6-phosphogluconate dehydrogenase, decarboxylating (Homo sapiens) (P52209 whole entry, looked up): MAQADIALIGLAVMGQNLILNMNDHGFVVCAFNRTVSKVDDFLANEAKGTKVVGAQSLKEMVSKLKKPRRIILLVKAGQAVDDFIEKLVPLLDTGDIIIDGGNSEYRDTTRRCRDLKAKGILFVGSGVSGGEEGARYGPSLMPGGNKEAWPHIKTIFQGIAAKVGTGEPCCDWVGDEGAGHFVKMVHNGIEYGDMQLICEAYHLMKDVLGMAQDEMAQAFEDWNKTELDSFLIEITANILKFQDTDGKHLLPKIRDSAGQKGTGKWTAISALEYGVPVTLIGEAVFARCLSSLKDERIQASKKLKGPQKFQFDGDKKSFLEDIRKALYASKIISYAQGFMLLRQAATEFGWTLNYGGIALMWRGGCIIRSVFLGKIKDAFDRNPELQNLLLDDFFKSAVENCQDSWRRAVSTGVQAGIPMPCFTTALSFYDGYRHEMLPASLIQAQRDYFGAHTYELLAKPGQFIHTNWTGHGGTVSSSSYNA
# Chain of NAD(+) hydrolase SARM1 (Homo sapiens) (Q6SZW1 whole entry, looked up): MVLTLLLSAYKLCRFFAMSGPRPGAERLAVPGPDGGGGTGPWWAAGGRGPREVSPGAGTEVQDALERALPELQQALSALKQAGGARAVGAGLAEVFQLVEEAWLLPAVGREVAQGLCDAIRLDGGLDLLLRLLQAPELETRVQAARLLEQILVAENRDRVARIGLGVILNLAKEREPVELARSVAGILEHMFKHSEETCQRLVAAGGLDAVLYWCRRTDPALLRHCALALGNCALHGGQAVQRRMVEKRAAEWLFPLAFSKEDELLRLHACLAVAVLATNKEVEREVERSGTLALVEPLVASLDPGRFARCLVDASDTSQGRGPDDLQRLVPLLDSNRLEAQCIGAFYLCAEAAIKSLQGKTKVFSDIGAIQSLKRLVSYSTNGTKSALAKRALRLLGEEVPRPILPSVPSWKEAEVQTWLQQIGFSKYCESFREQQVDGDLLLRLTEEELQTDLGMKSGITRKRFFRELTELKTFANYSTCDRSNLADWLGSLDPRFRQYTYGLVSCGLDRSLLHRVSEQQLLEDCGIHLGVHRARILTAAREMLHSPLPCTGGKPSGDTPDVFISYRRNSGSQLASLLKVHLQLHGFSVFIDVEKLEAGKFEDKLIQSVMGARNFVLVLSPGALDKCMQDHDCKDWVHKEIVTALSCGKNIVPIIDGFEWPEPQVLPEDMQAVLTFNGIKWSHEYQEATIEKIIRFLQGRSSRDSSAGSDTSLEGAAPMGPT
smiles,measurement,setting,value
O=C1c2ccccc2C(=O)c2ccccc21,parasite load remaining,[1],115% (inactive)
same,viability,[1],67.1%
same,nuclear beta-catenin stimulation,[2]; at 10 µM,1.3% (inactive)
same,nuclear beta-catenin stimulation,"[2]; stimulation, at 2 µM",0.4%
same,insulin secretion stimulation,[3],-1.4% (inactive)
same,viability decrease,[4],2.3% (inactive)
same,tube area decrease,[5],6.7% (inactive)
same,GLP1 secretion stimulation,[6],1.9% (inactive)
same,inhibition of viability,[7],-45% (inactive)
same,viability decrease (inhibition),[8],31.6% (inactive)
same,viability decrease (inhibition),[9],4.05% (inactive)
same,inhibition,[10],-2.54% (inactive)
same,red/green cell ratio (normalised),[11],0.79 (inactive)
same,normalised cell number,[11]; [20],1.17
same,normalised cell number,[11]; [21],0.92
same,activity remaining,[12],119% (inactive)
same,luciferase signal,[13],100 AU (inactive)
COc1ccccc1N1CCNCC1,nuclear beta-catenin stimulation,[2]; at 10 µM,0.2% (inactive)
same,nuclear beta-catenin stimulation,"[2]; stimulation, at 2 µM",-0.4%
same,insulin secretion stimulation,[3],-0.2% (inactive)
same,viability decrease,[4],-7.7% (inactive)
same,tube area decrease,[5],7.7% (inactive)
same,GLP1 secretion stimulation,[6],-2.3% (inactive)
same,inhibition of viability,[7],-22.5% (inactive)
same,viability decrease (inhibition),[8],106% (active)
same,viability decrease (inhibition),[9],-1.65% (inactive)
same,inhibition,[10],-1.05% (inactive)
same,red/green cell ratio (normalised),[11],0.87 (inactive)
same,normalised cell number,[11]; [20],1.09
same,normalised cell number,[11]; [21],0.94
same,activity remaining,[12],95.5% (inactive)
same,remaining activity,[14],96.8% (inactive)
same,fold change,[15]; stronger effect = lower value,0.98 (inactive)
same,fold change,[15]; [22],1.58
same,cell count,[15]; [23],9780
same,cell count,[15]; [24],9980
same,z-score,[16],1.06 (inactive)
Clc1ccc(CSC(Cn2ccnc2)c2ccc(Cl)cc2Cl)cc1 (stereo unspecified),survival,[17],7.67 (inactive)
same,parasite load remaining,[1],45.1% (inactive) and 43.8% (inactive) and 9.3% (inactive)
same,viability,[1],77.3% and 59.6% and 86.4%
same,nuclear beta-catenin stimulation,[2]; at 10 µM,4.8% (inactive)
same,nuclear beta-catenin stimulation,"[2]; stimulation, at 2 µM",1.5%
same,insulin secretion stimulation,[3],2.6% (inactive)
same,viability decrease,[4],101% (active)
same,tube area decrease,[5],110% (active)
same,GLP1 secretion stimulation,[6],45.8% (active)
same,inhibition of viability,[7],102% (active)
same,viability decrease (inhibition),[8],141% (active)
same,viability decrease (inhibition),[9],104% (active)
same,inhibition,[10],1.36% (inactive)
same,red/green cell ratio (normalised),[11],0.91 (inactive)
same,normalised cell number,[11]; [20],1.1
same,normalised cell number,[11]; [21],1
same,activity remaining,[12],106% (inactive)
same,fold change,[15]; stronger effect = lower value,0.925 (inactive) and 0.946 (inactive) and 1.1 (inactive)
same,fold change,[15]; [22],1.29 and 0.637 and 1.2
same,cell count,[15]; [23],6020 and 7170 and 8360
same,cell count,[15]; [24],6500 and 7580 and 7600
same,z-score,[18]; [25],-0.246 (inactive) and 0.0301 (inactive)
same,z-score,[18]; [26],-0.177 and -0.00115
same,remaining NAD,[19],10 nM (inactive)
same,luciferase signal,[13],44 AU (inactive)
CC(=O)NC1CCSC1=O (stereo unspecified),survival,[17],5.75 (inactive)
same,parasite load remaining,[1],132% (inactive)
same,viability,[1],109%
same,nuclear beta-catenin stimulation,[2]; at 10 µM,2.9% (inactive)
same,nuclear beta-catenin stimulation,"[2]; stimulation, at 2 µM",3%
same,insulin secretion stimulation,[3],0.7% (inactive)
same,viability decrease,[4],-1% (inactive)
same,tube area decrease,[5],8% (inactive)
same,GLP1 secretion stimulation,[6],-0.5% (inactive)
same,inhibition of viability,[7],-4.73% (inactive)
same,viability decrease (inhibition),[8],12.1% (inactive)
same,viability decrease (inhibition),[9],-3.7% (inactive)
same,inhibition,[10],18.8% (inactive)
same,red/green cell ratio (normalised),[11],0.96 (inactive)
same,normalised cell number,[11]; [20],1.05
same,normalised cell number,[11]; [21],1.02
same,fold change,[15]; stronger effect = lower value,0.927 (inactive)
same,fold change,[15]; [22],0.928
same,cell count,[15]; [23],7880
same,cell count,[15]; [24],8510
same,z-score,[18]; [25],-0.207 (inactive)
same,z-score,[18]; [26],-0.982
same,remaining NAD,[19],10 nM (inactive)
same,luciferase signal,[13],52 AU (inactive)
